Source: PubChem BioAssay (several laboratories)
Most compounds without a hit are left out; they make up all but 2% or so of the library.
PKA-R1A act = activators of PKA-R1A holoenzyme, primary screen, biochemical, fluorescence polarization, Cy5-IP20, bovine R1A, mouse PKAc; 340,000 compounds, 0.083% hits; AID 504707, 2011; PKA-R1A dissociation; scaled: DMSO 0%, 113 µM cGMP 100%; activation, % at 11.4 µM;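 active = percent activation above the mean of all tested compounds plus 3 SD, cut at about 19% in these data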;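 also: higher means more PKAc released from R1A so a rise in polarization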
Mot1-301 SUMO = yeast Mot1-301 growth rescue at high temperature, primary screen, SUMOylation pathway inhibitor project, S. cerevisiae, ATP luminescence, 38.5C; S. cerevisiae Mot1-301 growth rescue; percent above DMSO median, 100 means doubled; growth rescue, % at 18.8 µM; 320,000 compounds, 1% hits;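 active = every valid replicate shows activation above 250% relative to neutral control wells; inactive = the rest, any valid replicate at or below 250%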;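 also: OY570 slx delta 5 strain wells were the positive control but not used for scaling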
MsrA inhibitor = bovine MsrA enzyme inhibitors, primary screen, biochemical, absorbance, HTS | 360,000 compounds, 0.75% hits | inhibition, % at 15.5 µM | purified bovine MsrA, absorbance read-out | Methionine sulfoxide reductase A (Bos taurus); in the data active = inhibition above about 4.5%;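 also: 0% = vehicle wells with enzyme and 100% = reference inhibitor wells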
MsrA act = bovine MsrA enzyme activators, primary screen, biochemical, absorbance, HTS | Methionine sulfoxide reductase A (Bos taurus) | purified bovine MsrA, absorbance read-out | activation, % at 10.6 µM | 360,000 compounds, 0.3% hits; in the data active = activation above about 7.5%;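 also: 0% = vehicle and 100% = reference activator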
PKA-R2B activ = activators of PKA-R2B holoenzyme, primary screen, biochemical, fluorescence polarization, Cy5-IP20, human. PKA-R2B holoenzyme dissociation; R2B truncated from residue 108, S112A mutant; 0% DMSO only, 100% 113 µM cGMP. AID 504700, 2011. activation, % at 11.4 µM. 340,000 compounds, 0.079% hits;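 active = activation above a cutoff set at the mean over all compounds plus 3 SD, cut at about 18% in these data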;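 also: higher means more holoenzyme dissociation and a rise in polarization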
Target sequence (P31323 whole entry, looked up, other chains not shown, the tested form may be a part): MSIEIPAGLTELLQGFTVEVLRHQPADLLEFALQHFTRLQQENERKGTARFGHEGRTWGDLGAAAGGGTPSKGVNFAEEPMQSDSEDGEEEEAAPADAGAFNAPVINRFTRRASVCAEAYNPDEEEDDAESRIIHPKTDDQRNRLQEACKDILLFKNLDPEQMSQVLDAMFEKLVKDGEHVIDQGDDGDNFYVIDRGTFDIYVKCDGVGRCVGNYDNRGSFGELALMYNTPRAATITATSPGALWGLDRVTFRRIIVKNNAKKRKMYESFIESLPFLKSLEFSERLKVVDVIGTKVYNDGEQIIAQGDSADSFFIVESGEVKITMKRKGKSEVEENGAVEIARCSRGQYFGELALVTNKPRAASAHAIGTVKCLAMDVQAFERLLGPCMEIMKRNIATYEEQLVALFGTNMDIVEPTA
MsrA activ conf = bovine MsrA activators, retest, confirmation, biochemical, absorbance, HTS. AID 602270, 2012. activation, % at 10.6 µM. purified bovine MsrA, absorbance read-out. shares compounds with MsrA act. 1,000 compounds, 12% hits; in the data active = activation above about 4%;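 also: enzyme coupled to thioredoxin and thioredoxin reductase with NADPH; 0% = vehicle wells and 100% = reference activator wells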
* hit, by the source's call; . = no result given.

SMILES | PKA-R1A act | Mot1-301 SUMO | MsrA inhibitor | MsrA act | PKA-R2B activ | MsrA activ conf
Cc1ccccc1-c1cccc2[nH]c3c(c12)CCN1C(=O)[C@H]2[C@H](C)ON(C)[C@H]2C[C@@H]31 | . | . | -0.6 | . | . | .
Cc1ccc(Cn2nnc3c(=O)[nH]c(C4CCN(C(=O)Cc5cccs5)CC4)nc32)cc1 | 3.4 | 11.5 | 0.4 | 7.7* | 6.3 | -0.5
COc1ccccc1CNC(=O)[C@H](C)NC(=O)C1CCN(C(=O)[C@@H](N)CCSC)CC1 | 7.7 | -5.7 | 0.3 | -5.8 | 5.5 | .
Cc1ccnc(NC(=O)Cc2ccc(F)cc2)n1 | -15.0 | -13.8 | 2.1 | -1.6 | 3.0 | .
CCOc1ccc(-n2ccnc2)nn1 | 2.2 | 5.5 | 0.2 | 8.1* | 0.1 | -3.0
O=C(N/N=C/c1cccs1)C1COc2ccccc2O1 (stereo not given) | -10.0 | 6.5 | 0.7 | 8.6* | -6.9 | -1.9
N#Cc1cnn(-c2ccc([N+](=O)[O-])cc2[N+](=O)[O-])c1N | -7.7 | . | -0.4 | 8.3* | -1.0 | 1.5
O=C(NCc1ccccc1)c1ccc2c(=O)n(CC3CCCO3)c(=S)[nH]c2c1 (stereo not given) | 1.8 | -6.9 | 0.9 | 12.8* | 1.2 | 3.1
Fc1ccc(-c2ccc3c(n2)CCCN3Cc2ccccc2C(F)(F)F)cc1 | . | . | 1.4 | . | . | .
COC(=O)C1CCN(C(=O)c2oc3c(Cl)cc(C)cc3c2C)CC1 | 0.9 | -15.5 | -0.2 | -2.8 | -6.7 | .
C=CCNC(=O)c1ccccc1NC(=O)c1ccccc1C | -5.5 | 1.5 | -0.8 | 8.6* | -3.6 | -0.5
CN(CC(=O)Nc1ccccc1N1CCOCC1)S(=O)(=O)c1ccc(Cl)cc1 | 1.7 | -17.6 | -0.2 | 8.0* | 2.5 | 5.5*
Cc1cc(C)c(C(=O)/C=C/C=C/c2ccccc2)c(=O)[nH]1 | -5.0 | 2.9 | 3.7 | -7.2 | -12.0 | .
COC(=O)[C@]12C[C@H](CC(=O)NCc3cccs3)C(=O)N(Cc3ccccc3)C1=C[C@H](C(C)(C)C)O[C@@H]2C | . | . | -0.4 | . | . | .
Oc1cccc(/C=N/N2CCN(C3c4ccccc4-c4ccccc43)CC2)c1 | 2.5 | -6.1 | -0.7 | -2.3 | -3.2 | .
CNc1cc(-c2ccc(O)cc2C)ncn1 | . | . | -1.2 | -3.2 | . | .
CC1CCN(C(=O)c2ncn3c2C(=O)NC[C@H]3C)CC1 | . | . | 1.6 | . | . | .
O=C(/C=C/c1cccc([N+](=O)[O-])c1)Nc1ccccn1 | 9.0 | . | 0.3 | -1.3 | 6.2 | .
Nc1[nH]c(C(=O)c2ccc(Br)cc2)c(-c2ccncc2)c1C(=O)c1ccccc1 | . | . | 1.1 | . | . | .
O=C(COC(=O)c1cc(F)cc(F)c1)Nc1cccnc1Cl | 0.9 | 4.4 | -0.9 | 9.1* | -9.7 | -3.5
Cn1c(Oc2ccncc2)nc2cc(-c3ccsc3)sc2c1=O | . | . | 2.7 | 15.1* | . | -2.0
N#Cc1ccccc1NC(=O)CN1C(=O)NC(Cc2c[nH]c3ccccc23)C1=O (stereo not given) | -3.2 | . | -1.2 | 8.0* | -6.5 | 5.4*
COc1cc(OC)c(C(=O)NC23CC4CC(CC(C4)C2)C3)cc1OC | -1.3 | 531.3 | -0.1 | 9.2* | -4.7 | -3.7
Cc1ccc(C2=CC(=O)C[C@H](c3ccc4c(c3)OCO4)C2)cc1 | -4.0 | 0.5 | -0.9 | -5.0 | -2.9 | .
COC(=O)C1=C(C)N(Cc2ccccc2C(F)(F)F)C(=NCc2ccccc2)NC1CCc1ccccc1 (stereo not given) | . | . | -1.6 | . | . | .
SMILES | PKA-R1A act | Mot1-301 SUMO | MsrA inhibitor | MsrA act | PKA-R2B activ | MsrA activ conf
C[C@H](CO)N1C[C@H](C)[C@@H](CN(C)C(=O)Nc2ccnc(N3CCOCC3)c2)OCc2cn(nn2)CCCC1=O | . | . | 1.8 | . | . | .
COc1ccc(C2=NS(=O)(=O)N(C)C(C(=O)N3C(C)CCCC3C)=C2)cc1 (stereo not given) | -6.5 | -7.2 | 3.8 | -3.9 | -6.0 | .
CC(=O)N1N=C(c2ccc(C)cc2)CC1c1ccc2c(c1)OCO2 (stereo not given) | -5.5 | -8.1 | -0.5 | 8.0* | 1.0 | -0.7
OCc1cccc(-c2csc(C(O)(c3ccccc3)C(F)(F)F)n2)c1 (stereo not given) | . | . | 0.3 | -2.1 | . | .
Cc1ccccc1C(=O)N[C@H](C(=O)N1CCC[C@H]1C(=O)NCCc1ccccc1Cl)c1ccccc1 | . | . | 0.2 | . | . | .
CCc1nn(CC(=O)NCCCN2CCOCC2)c(=O)c2cc3cc(F)ccc3n12 | -0.6 | -1.7 | 0.9 | 7.9* | 2.3 | -0.8
COC(=O)c1ccccc1S(=O)(=O)N1CCC(C(=O)NC2CCCCC2)CC1 | -7.8 | -12.1 | -0.5 | 11.4* | 2.2 | -1.7
O=C(Cc1cn(Cc2ccccc2)c2ccccc12)Nc1ccc(Oc2cccnc2)cc1 | . | . | 1.4 | . | . | .
COC(=O)[C@]12C[C@H](CC(=O)NCCC(C)C)C(=O)N(Cc3ccccc3)C1=C[C@H](C(C)C)O[C@@H]2C1CC1 | . | . | -0.8 | . | . | .
Cc1ccc(S(=O)(=O)N2CCC(C(=O)OCC(=O)N3CCc4ccccc43)CC2)cc1 | 15.6 | 0.2 | -0.5 | 8.4* | 3.4 | -0.3
CCOc1ccc(-c2nc(-c3ccc(OC)cc3)no2)cc1OCC | 4.5 | 4.4 | -0.4 | 7.9* | -8.1 | -0.5
Cc1ccc(NC(=O)C(C)c2ccc([N+](=O)[O-])cc2)cc1Cl (stereo not given) | -2.9 | 8.4 | -1.0 | 20.2* | 3.9 | 0.0
CCOC(=O)C1=CC[C@@H](c2cccc(C)c2)N(S(=O)(=O)c2ccc(C)cc2)[C@H]1C(=O)OCC | -5.8 | -4.4 | -0.5 | 9.9* | -9.4 | 0.8
O=[N+]([O-])c1cc([N+](=O)[O-])c(Oc2ccc(F)cc2)cc1NN1CCCCC1 | -7.4 | 13.6 | -0.1 | -1.1 | -7.4 | .
Clc1ccc(/C=N/Nc2ncnc3nc[nH]c23)cc1 | -4.3 | . | 3.9 | -3.3 | 0.5 | .
O=C(C1CCN(S(=O)(=O)N2CCOCC2)CC1)N1CCN(c2ccccc2)CC1 | -1.8 | -3.0 | 0.0 | 10.2* | 0.1 | -1.7
CCOC(=O)CC1(O)CSc2nc(N)cc(=O)n21 (stereo not given) | . | . | 0.1 | . | . | .
CCC1CCc2sc(C(=O)N(C)CC(=O)Nc3cccc(OC)c3)cc2C1 (stereo not given) | -4.3 | 0.0 | -1.2 | 10.7* | -9.6 | -1.5
CN(c1cccnc1)c1ccc(NC(=O)Cc2cn(Cc3ccccc3)c3ccccc23)cc1Br | . | . | 0.4 | . | . | .
C[C@@H]1COc2cccc(NC3CC3)c2S(=O)(=O)N1 | . | . | 0.2 | . | . | .
